Results taken from PubChem BioAssay (NCI).
About 83,000 compounds went through this panel and 20% of them were active in at least one assay; those are over-represented in the sample as a whole.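 Single-concentration screen, 48 h exposure, 96-well plates. Endpoint: percent growth. Below 10 = active.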 Values without a mark were called inactive. Active and inactive are the calls of the source.

test system: CCRF-CEM leukemia; test: NCI-60 one-dose screen, 48 h (100 = growth as untreated, 0 = no growth, -100 = all killed); conditions: 10 µM unless noted
Procedure: Growth inhibition of the CCRF-CEM human tumor cell line is measured as a screen for anti-cancer activity. Cells are grown in 96 well plates and exposed to the test compound for 48 hours. Compounds are tested at a single concentration, which is 10^-5 M for most compounds. The reported endpoint is percent growth (GI% or GIPRCNT), where numbers from 0 - 100% represent growth inhibition, and numbers from -100% - 0 represent cell death. For example, a value of 40 represents 60% growth inhibition. A value of 0 means no net growth occurred over the course of the experiment. A value of -40 indicates 40% of cells at the beginning of the experiment died by the end of the experiment. A value of -100 means all cells are dead at the end of the experiment.
NCI-60 Human Tumor Cell Lines Screen was performed using the standard one-dose NCI protocol, which is described in more detail at https://dtp.cancer.gov/discovery_development/nci-60/default.htm.
Compounds with GIPRCNT values below 10 were considered active. Activity score was based on GIPRCNT using the following formula: […]
Score is 0 for GIPRCNT values of 100 or above, 50 for GIPRCNT values of 0, and 100 for GIPRCNT values of -100.

Compound | growth
COc1ccc2sc3c(NCCCN)nc4ccccc4c3c(=O)c2c1 | 0.782% (active)
COCCN(C(=O)Cc1cccs1)C(C(=O)NCc1ccc(OC)cc1)c1ccc(C(C)C)cc1 (stereo not given) | 93.9%
COc1ccc(-c2cn[nH]c2-c2cc(OC)c(OC)c(OC)c2)cc1OCc1ccccc1 | 47%
CN1CCN(Cc2ccc(NC(=O)c3cncc(C#Cc4nc(N)nc5[nH]ncc45)c3)cc2C(F)(F)F)CC1 | 5.35% (active)
C=C(C)CCC(C)N1CCC(N2CCC(C(=O)NCCc3ccccc3)CC2)CC1 (stereo not given) | 45.5%
O=C1Nc2ccccc2/C1=C/c1ccc[nH]1 | 109%
C=C[C@@H]1CCC/C=C/[C@@H]2C[C@H](O)C[C@H]2[C@H](O)/C=C/C(=O)O1 | 12.6%
O=Cc1c(OCc2cnnn2CC(=O)Nc2ccc(Cl)cc2)ccc2ccccc12 | 110%
C[C@@H](C(=O)NCCCC#Cc1cnc(Nc2ccc(C#N)cc2)nc1NC1CC1)N(C)C(=O)/C=C/CN(C)C | 13.8%
O=C(Nc1ccc(Br)cc1F)c1cc(Cl)ccc1O | 5.57% (active)
CC(=O)n1cc(-c2c[nH]c3ccccc23)c(-c2ccc(Cl)cc2)n1 | 82.2%
O=C1C(Cl)=C(NCc2ccco2)C(=O)c2ccccc21 | 24.4%
Nc1nc2c(ncn2[C@@H]2O[C@H](CS)[C@@H](O)[C@H]2O)c(=O)[nH]1 | 100%
COc1ccc(-c2nc(-c3ccccc3)c(-c3ccccc3)[nH]2)cc1OC1CCCCC1 | 91.6%
NCCNc1nc2ccc(F)cc2c2c(=O)c3cc(F)ccc3sc12 | 20.7%
O=Cc1c(OCc2cnnn2CC(=O)Nc2ccc(Br)cc2)ccc2ccccc12 | 97.4%
CC[C@]1(O)C[C@@H]2CN(CCc3c([nH]c4ccccc34)[C@@](C(=O)OC)(c3cc4c(cc3OC)N(C)[C@H]3[C@@](O)(C(=O)OC)[C@H](OC(=O)CCCBr)[C@]5(CC)C=CCN6CC[C@]43[C@@H]65)C2)C1 | 6.76% (active)
Nc1ccc(-n2c(=O)oc3ccc(Cl)cc3c2=O)c(Cl)c1 | 0.0077% (active)
O=C(/C=C/c1ccc(C(F)(F)F)cc1)c1ccc(Nc2nc(NCCO)nc(Nc3ccc(Cl)cc3)n2)cc1 | 18.2%
O=C(Nc1ccccc1O)c1ccc(-c2ccc(Cl)cc2Cl)o1 | 75.1%

Compound | growth
O=C(c1ccccc1)N(C(=S)NCCc1ccc(Cl)cc1)c1ccccc1 | 61.3%
O=C(CN1C(=O)/C(=C\c2ccc(Cl)cc2)SC1=S)Nc1ncc(Cc2ccc(Cl)cc2)s1 | 106%
COc1cc(NC(=O)CCSc2nc3ccccc3c(=O)n2CCc2ccccn2)cc(OC)c1OC | 83.2%
Nc1nc(-c2ccccc2Br)nn1-c1nc2ccccc2s1 | 101%
O=C(N/N=C/c1ccccc1Cl)C(=O)Nc1cccc(C(F)(F)F)c1 | 100%
COc1ccc(CCN2C(=O)CCSC2=S)cc1 | 30%
COc1cc2nc(-c3cccc4cccnc34)nc(NC3CCN(Cc4ccccc4)CC3)c2cc1OC | -30.1% (active)
O=C(CSc1nc2ccccc2c(=O)n1-c1ccccc1)Nc1ccc(C(=O)/C=C/c2ccc(Cl)cc2)cc1 | 99.7%
O=S1(=O)N(Cc2ccccc2)[C@@H](Cc2ccccc2)C2O[C@H]2[C@H](Cc2ccccc2)N1Cc1ccccc1 (stereo not given in full) | 29.5%
COc1ccc(Cn2c(Br)c3c(c2-c2cc(OC)c(OC)c(OC)c2)CCc2sc(NC(C)=O)nc2-3)cc1 | 16.9%
Nc1n[nH]c2ccc([C@@H]3Nc4ccc5[nH]ncc5c4[C@H]4[C@H]5CCC(C5)[C@H]43)cc12 | 17%
c1ccc(-c2ccc(-c3nc4ccccc4[nH]3)cc2)cc1 | 38.4%
COc1cc(C2C3=C(COC3=O)N(CCO)c3cc4c(cc32)CCC4)cc(OC)c1O (stereo not given) | 17.2%
Nc1ccccc1-c1ccc(-c2ccc(Cl)cc2)c2c1[nH]c1ccccc12 | 37.4%
O=C(Nc1ccc(Cl)cc1)c1cc2ccccc2cc1OP(=O)(O)O | 18.2%
Cc1ccc(S(=O)c2ccc([N+](=O)[O-])c3nonc23)cc1 (stereo not given) | 1.61% (active)
COc1ccc(N)c(-c2cc3c(c4c2[nH]c2ccc(OC)cc24)CCCC3)c1 | 55.4%
O=C1CCC(N2C(=O)c3cccc(NCCCCCCOc4ccc(Nc5nccc(Nc6ccccc6)n5)cc4)c3C2=O)C(=O)N1 (stereo not given) | 66.1%
COc1ccc(/C=C/C(=O)c2c(C)nc3ccccc3c2/C=C/c2ccccc2)c(OC)c1 | 76.5%
CCn1c(Cc2ccccc2Nc2c(Cl)cccc2Cl)nnc1SCC(=O)NN1C(=O)/C(=C/c2cccc(OC)c2OC)SC1=S | 96.6%
